# Assay results from article PMC4336329 (PLoS ONE, 2015).
# In all, about 310,000 compounds went through this assay and about 14,000 (4.5%) showed an effect of 50% or more. Effects have a minus sign here. The list comes from a sample in which strong results are over-represented; it also holds similar structures and randomly drawn compounds.
# Molecular target: human ether-à-go-go-related gene (hERG) potassium channel (human, UniProt Q12809)
# Assay: primary screen, population patch clamp on CHO cells stably expressing hERG; higher = less effect of the substance
# 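Also: peak tail current of the secondary pulse compared with the same well before compound.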
# Sequence of human ether-à-go-go-related gene (hERG) potassium channel (Q12809 whole entry, looked up): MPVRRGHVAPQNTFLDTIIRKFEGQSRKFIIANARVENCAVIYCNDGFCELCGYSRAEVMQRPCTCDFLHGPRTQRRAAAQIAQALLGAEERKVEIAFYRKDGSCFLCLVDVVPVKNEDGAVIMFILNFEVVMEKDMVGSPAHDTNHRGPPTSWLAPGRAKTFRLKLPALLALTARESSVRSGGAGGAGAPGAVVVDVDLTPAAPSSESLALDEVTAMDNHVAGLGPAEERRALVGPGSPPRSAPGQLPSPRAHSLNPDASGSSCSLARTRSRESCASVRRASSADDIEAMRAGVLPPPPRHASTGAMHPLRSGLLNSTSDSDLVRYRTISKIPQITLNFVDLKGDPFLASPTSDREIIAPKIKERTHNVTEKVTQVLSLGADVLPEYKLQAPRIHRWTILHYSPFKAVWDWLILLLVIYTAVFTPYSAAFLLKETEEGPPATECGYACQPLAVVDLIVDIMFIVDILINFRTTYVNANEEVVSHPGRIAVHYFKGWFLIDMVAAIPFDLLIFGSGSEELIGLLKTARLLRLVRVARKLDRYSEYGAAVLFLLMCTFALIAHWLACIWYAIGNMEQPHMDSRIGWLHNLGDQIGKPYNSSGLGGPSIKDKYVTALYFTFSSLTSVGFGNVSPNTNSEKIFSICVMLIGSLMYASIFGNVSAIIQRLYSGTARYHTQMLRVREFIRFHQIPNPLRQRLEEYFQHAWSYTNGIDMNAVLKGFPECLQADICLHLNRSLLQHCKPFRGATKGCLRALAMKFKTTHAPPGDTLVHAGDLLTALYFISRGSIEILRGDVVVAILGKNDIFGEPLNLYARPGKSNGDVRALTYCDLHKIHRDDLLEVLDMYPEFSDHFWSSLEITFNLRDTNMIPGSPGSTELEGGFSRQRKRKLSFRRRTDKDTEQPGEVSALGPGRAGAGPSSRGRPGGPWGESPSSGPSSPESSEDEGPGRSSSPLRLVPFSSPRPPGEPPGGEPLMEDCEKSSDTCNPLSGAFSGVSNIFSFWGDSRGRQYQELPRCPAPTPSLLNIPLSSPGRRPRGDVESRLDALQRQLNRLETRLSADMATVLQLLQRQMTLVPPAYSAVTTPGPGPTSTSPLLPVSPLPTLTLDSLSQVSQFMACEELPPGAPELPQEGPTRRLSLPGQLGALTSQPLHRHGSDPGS
row,Compound,"hERG current change (%, negative = inhibition) at 10uM"
1,CC(C(=O)Nc1ccc(Br)cc1C(=O)c1ccccc1)N1CCCCC1 (stereo not shown),-24.8%
2,O=C(CC(C(=O)O)C1CCCO1)Nc1cccc(C(F)(F)F)c1 (stereo not shown),5.84%
3,O=C(NCCc1ccccc1)C(=S)N1CCCCC1,9.48%
4,CN(C)C(CNC(=O)c1ccccc1C(F)(F)F)c1ccco1 (stereo not shown),7.83%
5,CC(C)CN(C(=O)COC(=O)C(C)N1C(=O)c2ccccc2C1=O)c1c(N)n(Cc2ccccc2)c(=O)[nH]c1=O (stereo not shown),-7.78%
6,COc1ccc(/C=C/C(=O)C2CC2)cc1Cn1nc(C)c([N+](=O)[O-])c1C,-14.6%
7,c1ccc(CN2CCN(c3nc(-c4ccccc4)nc4ccccc34)CC2)cc1,8.72%
8,COc1ccc(C(=O)N2CCN(c3ccc(NC(=O)Cc4ccccc4)cc3)CC2)cc1,-31.8%
9,CCn1cc(CN2CCC(n3nccc3NC(=O)c3cccc(F)c3)CC2)c(C)n1,-2.72%
10,Cc1ccc2c(c1)N(C(=O)CCC(=O)NCCCN(C)Cc1ccccc1)CCO2,-68.3%
11,CCn1c(C(=O)N2CCC(C(=O)N3CCN(c4ccccn4)CC3)CC2)cc2sccc21,-60.5%
12,Cc1nc2sccn2c(=O)c1S(=O)(=O)N1CCN(c2ccc(F)cc2)CC1,-70.2%
13,Nc1ccc2nc3c(=O)n(C4CCCCC4)c(=O)[nH]c3nc2c1,-0.914%
14,COc1ccc(OCC(=O)NNC(=O)c2nn(C)c(=O)c3ccccc23)cc1,-21.1%
15,CCOC(=O)c1c(NC(=O)CN2CCN(C(=O)c3ccco3)CC2)sc2c1CCCC2,-8.72%
16,C=CCN1C(=O)C(Cc2ccc(OC)cc2)S/C1=N\N=C\c1cccs1 (stereo not shown),13.1%
17,COc1ccc(CNC(=O)[C@H](C)NC(=O)C2CCN(C(=O)[C@@H](N)CCSC)CC2)cc1,5.47%
18,COC(=O)CNC(=O)CNC(=O)Nc1ccccc1Cl,9.2%
19,Cc1nn(C)cc1CN1CCCC(C(=O)c2ccc(-c3ccccc3)cc2)C1 (stereo not shown),-45.4%
20,Cc1cccc(N(Cc2ccccc2)C(=O)c2ccc(C)c(S(=O)(=O)N3CCOCC3)c2)c1,-17.6%
21,CCc1cc(=O)oc2c3c(cc(OCC(=O)NC4CC4)c12)OC(C)(C)CC3,-13.9%
22,COc1cccc(C2C(C(=O)c3cc4ccccc4o3)=C(O)C(=O)N2CCN(C)C)c1OC (stereo not shown),0.215%
23,CSc1cccc(NC(=O)C2CCCN(S(=O)(=O)c3cccs3)C2)c1 (stereo not shown),3.76%
24,Cc1noc(C)c1S(=O)(=O)N1CCCN(C(=O)/C=C/c2ccccc2F)CC1,-70.9%
25,COc1cccc(-n2c(SCC(=O)NCc3cccs3)nc3ccccc3c2=O)c1,-2.74%
